High-throughput results as filed in PubChem BioAssay.
A selection: hits, their analogues and other compounds. The true share with any hit is near 2.3%.
Nrf2 ARE act: qHTS of Nrf2 Activators; AREc32 ARE-luciferase reporter (MCF7-derived line), luminescence, 24 h; Potency, µM (doses to about 46.1 µM), without a hit: top-dose activation, usual class: activators; 410,000 tested, 0.31% active; also: potency is read from the fitted curve at half-maximal effect; % of control where 0% means no effect; nearly all actives have a fitted effect of over 65% in size
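Steps: seed AREc32_Fluc cells (1000/well, 5% FBS OPTI-MEM); incubate overnight at 37 deg C; add 23 nL compound; incubate 24 hr; add Steady-Glo; hold 30 min RT; read luminescence.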
IL2 activator: qHTS of IL-2 Activators | activation, % (series mostly up to about 46 µM) | AID 652025, 2013 | IL-2 activation reporter assay, cell-based qHTS; stimulated with anti-CD3/CD4/CD28 beads; in transgenic mouse T cells | 360,000 tested, 0.065% active; in the data active = activation above about 50%; inconclusive = mostly about 30% to 49%; also: 0% is about no effect
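Unstimulated transgenic mouse T cells; 60-min compound exposure; bead-based TCR/CD4/CD28 stimulation; 18 h culture, 37 degrees C; dual fluorescence (EGFP, DsRed) plate cytometry.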
Nrf2 block: Nrf2 qHTS screen for inhibitors; 360,000 tested, 2.1% active; Potency, µM (doses to about 46 µM), without a hit: at the top dose activity change, negative = inhibition, hits mostly inhibitors; A549 ARE-Fluc reporter, luciferase luminescence, 18-24 h; also: potency is read from the fitted curve at half-maximal effect; % is scaled to controls: 0 for no effect and ±100 for the full control effect; nearly all actives have a fitted effect of over 60% in size
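Two sequential reads on A549 ARE_Fluc cells exposed to compound for 18-24 h: a CellTiter-Fluor fluorescence read for viability, then a luciferase luminescence read for Nrf2/ARE activity.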
A549 viability: Nrf2 qHTS screen for inhibitors: counterscreen for cytotoxicity. A549 ARE-Fluc cells, CellTiter-Fluor viability, 18-24 h. Potency, µM (titrated, usually from 46 µM), for inactives: top-dose activity change, negative = cytotoxicity, most hits filed as inhibitors. 390,000 tested, 0.16% active; also: potency is read from the fitted curve at half-maximal effect; % is scaled to controls: 0 for no effect and ±100 for the full control effect
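A549 ARE_Fluc cells in 5% FBS OPTI-MEM were exposed to compounds in concentration-response for 18-24 h at 37 deg C. Viability was read by CellTiter-Fluor fluorescence (Ex 405/Em 525) after 30 min, before the luciferase read.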
Numbers without * were called inactive; ? = inconclusive; / = not tested or not shown. Unless noted, calls follow the shape of the dose curve; as a rule, active = well fitted curve in the direction sought with a large enough effect; inconclusive = small, poorly fitted or top-dose-only effect, or another doubt; inactive = no such curve, though single readings can be large; an effect the other way counts as inactive or inconclusive.

SMILES	Nrf2 ARE act	IL2 activator	Nrf2 block	A549 viability
O=C(O)CSC1=NS(=O)(=O)c2ccccc21	/	/	-3%	1%
COc1cccc(CNC(=O)CN(c2ccc(C(C)C)cc2)S(=O)(=O)c2c(C)noc2C)c1	2%	0	16µM*	-5%
O=c1c2ccccc2ncn1CCCSc1ccccc1	4%	-2	23µM*	?
CCCC(=O)c1cc2c(cc1NC(=O)c1cccs1)OCCO2	3%	0	6%	1%
COC(=O)c1ccc(OCC(=O)c2ccc(O)cc2O)cc1	0%	-3	8.2µM*	0%
CC(=O)Nc1ccc(/C=C2\Sc3ccccc3C2=O)cc1	5%	0	9%	-3%
CNc1ccccc1C(C)(C)c1cc(-c2cccc(Br)c2)no1	5%	0	?	-22%
COc1ccc(N2CC(NC(=O)C3CC3)CC2=O)cc1 (stereo not given)	1%	/	/	1%
Cc1ccc(-n2c(SCC(=O)N/N=C/c3c(C)nn(-c4ccccc4)c3C)nc3ccccc3c2=O)cc1	1%	-2	?	8.2µM*
O=C(C1c2ccccc2Oc2ccccc21)N1CCN(c2ccc(Cl)cc2)CC1	-1%	0	26µM*	?
O=C(CCn1c(=O)c2cccn2c2cccnc21)NCc1ccccc1F	5%	/	27%	3%
O=c1[nH]c(/C=C/c2ccc(Br)cc2)nc2ccccc12	0%	-1	15%	1%
COc1ccc(N=C2NN=C(c3ccc4c(c3)OCCO4)CS2)cc1	6%	3	-27%	-8%
O=c1c(-c2ccco2)nc2ccccc2n1C(c1ccccc1)c1nc2ccccc2[nH]1 (stereo not given)	/	-1	/	/
Cc1nc([N+](=O)[O-])c(Br)n1Cc1ccc(Cl)c(Cl)c1	-3%	-1	16µM*	?
COc1ccccc1N1C(=O)S/C(=C\c2cc(C)n(C)c2C)C1=O	0%	0	6%	-19%
Cc1cc(C)cc(N=Cc2[nH]c3ccc(Br)c(Cl)c3c2O)c1	?	54*	-20%	-7%
CCOc1ccc(S(=O)(=O)N2CCN(C(=O)CCOc3ccccc3C)CC2)cc1	0%	-2	16µM*	-16%
Cc1nn(C)c2c1c(C(F)(F)F)cc(=O)n2C(C)C(=O)NCCc1ccc(Cl)cc1 (stereo not given)	0%	/	-10%	4%
CCOc1ccc(S(=O)(=O)Nc2ccc(C(=O)N3CCCC3)cc2)cc1	-1%	-2	-22%	2%
COc1ccc(C(=O)NCCc2ccc(Cl)cc2)cc1S(=O)(=O)N1CCCCC1C (stereo not given)	0%	0	16µM*	-7%
CC(=O)Nc1ccc(N=C(C2=C(O)c3ccccc3C2=O)c2ccccc2)cc1	10%	0	21µM*	21µM*
Cc1noc(C)c1-c1ccc2ncnc(NC(C)c3ccccc3)c2c1 (stereo not given)	/	/	23µM*	6%
COc1ccccc1NC(=O)CSc1nc2n[nH]c(C)c2c(=N)n1-c1ccccc1Cl	1%	-3	13µM*	-10%
COc1ccccc1NC(=O)c1ccc2ccccc2c1	/	/	?	15%
SMILES	Nrf2 ARE act	IL2 activator	Nrf2 block	A549 viability
Cc1noc(C)c1-c1ccc2ncnc(NCc3ccc(F)cc3)c2c1	/	/	-11%	3%
O=C(Cc1ccccc1[N+](=O)[O-])Nc1cccc(S(=O)(=O)NC2=NCCCCC2)c1	0%	0	?	11%
CCN(CC)C(=O)Cn1c(=O)c2ccccc2n2c(=S)sc(-c3cccc(C)c3)c12	0%	94*	8%	5%
NC(=O)c1c(NC(=O)c2ccc([N+](=O)[O-])o2)sc2c1CCCC2	4µM*	1	-2%	2%
COc1ccc2ncnc(NCc3cccs3)c2c1-c1ccc2c(c1)OCO2	/	/	?	-19%
O=C1c2ccccc2C(=O)N1c1ncccc1O	/	/	3%	8%
CCOC(=O)C1=C(CSCc2ccccc2)NC(=O)NC1c1cc(C)ccc1C (stereo not given)	0%	-3	18µM*	?
CCn1cnc2c(Nc3cc(F)cc(F)c3)nc(C(=O)COc3c(F)c(F)cc(F)c3F)nc21	/	/	15%	0%
COc1ccc(NC(=O)Cc2csc(COc3cccc(C)c3)n2)cc1OC	0%	/	23µM*	2%
Cn1c(N)c(C(=O)COC(=O)c2ccccc2C(=O)c2ccc(Cl)c([N+](=O)[O-])c2)c(=O)n(C)c1=O	?	-1	14%	-9%
COC(=O)c1ccccc1NC(=O)Cn1nnc2sc(-c3ccccc3)cc2c1=O	16%	/	8%	-7%
Cc1ccc(N=Cc2c(C)[nH]n(-c3nc4ccccc4[nH]3)c2=O)cc1	-1%	-1	21µM*	7%
CC1=C(C(=O)NCc2cccc(Cl)c2)C2(CCCCCC2)OC1=O	1%	/	?	15%
COc1ccc(CCNC(=O)/C=C\c2ccccc2)cc1OC	-1%	0	-16%	-3%
Nc1c(C(=O)Nc2ccc(Cl)c(C(F)(F)F)c2)sc2nc(-c3ccncc3)ccc12	0%	/	7.3µM*	-4%
Cc1c(Br)c([N+](=O)[O-])nn1CC(=O)Nc1ccc(Cc2ccncc2)cc1	-1%	-3	18µM*	?
COc1ccc(Cl)cc1C(=O)Nc1ccc(-c2nnc3n2CCCCC3)cc1	0%	/	23µM*	-14%
Cn1nc(-c2ccc(C(=O)Nc3ccc(F)cc3)cc2)c2ccccc2c1=O	3%	0	18µM*	-4%
CC(C)NC(=O)Cn1c(SCC(=O)NC2CCCC2)nc2ccccc21	0%	-1	7%	-6%
COc1cccc(CNC(=O)COC(=O)c2ccc(S(C)(=O)=O)c([N+](=O)[O-])c2)c1	/	/	17%	0%
COc1ccc(NC(=O)Cc2ccc(Cl)c(Cl)c2)cn1	0%	-4	0%	6%
O=C(Oc1c(CN2CCOCC2)cc(Cl)c2cccnc12)c1ccc(F)cc1	2%	-1	23µM*	/
COc1ccc(NC(=S)Nc2nc(CC(=O)Nc3ccccc3OC)cs2)cc1	2%	0	?	?
CCN(CC)c1ccc(S(=O)(=O)N2CCOCC2)cc1NC(=O)CNCc1cccc(Cl)c1	-1%	1	26µM*	?
Cc1ccc(S(=O)(=O)SC/C=C/CSS(=O)(=O)c2ccc(C)cc2)cc1	7%	-1	12µM*	-6%
SMILES	Nrf2 ARE act	IL2 activator	Nrf2 block	A549 viability
Cc1sc2c(c1C)c(=O)n(-c1cccc(C(F)(F)F)c1)c(=O)n2Cc1ccccc1C#N	0%	/	19%	-19%
Cn1nc(-c2ccc(OCC(=O)Nc3cccnc3)cc2)c2ccccc2c1=O	3%	-3	?	1%
Cn1nccc1NC(=O)Nc1cccc(Cl)c1Cl	4%	-1	16µM*	-1%
C=C(C)Cn1c(N2CCN(c3ccc(OC)cc3)CC2)nc2c1c(=O)n(C)c(=O)n2C	2%	-1	23µM*	-23%
COc1ccc(NC(=O)COc2ccccc2C(N)=O)cc1S(=O)(=O)N1CCCCC1	-1%	1	/	/
CN1C(=O)/C(=C/c2cccc(Cl)c2)Sc2ccc(C(=O)N3CCOCC3)cc21	3%	-4	15µM*	-30%
c1ccc(-n2ncc3c2ncn2nc(-c4ccco4)nc32)cc1	10µM*	2	?	-7%
